Screening data as filed in PubChem BioAssay.
Shown are actives, neighbours in structure and some others; about 4.2% of the full set was active somewhere.
Wnt act: Wnt/beta-catenin pathway activators, primary screen, cell-based, plate reader, single point | Wnt/beta-catenin reporter cell assay, activator | 300,000 compounds, 1.2% hits | AID 743398, 2014 | activation, % at 9.35 µM; in the data active = activation above about 30%, passing the limit was not always enough; inconclusive = no clear call, values can overlap the other calls;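 note: 0% = neutral control wells and 100% = positive control wells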
esBAF inh: Bmi1 luciferase reporter increase in mESCs, primary screen, esBAF inhibitor project, mouse ES cells, Bmi1 luciferase knock-in, single point. 24 h; 100% = twice the neutral-well signal. reporter increase, % at 12.5 µM. 350,000 compounds, 2% hits. AID 602393, 2012; in the data active = activation above about 40%; inconclusive = no clear call, values can overlap the other calls;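 note: 0% = median of the plate's neutral control wells and 100% = double that signal; a rise in the Bmi1 reporter signal indicates esBAF inhibition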
hgDAF12 agonist: H. glycines DAF-12 receptor agonists, primary screen, cell-based, luminescence, HEK293, GAL4 fusion, UAS-luciferase; Nuclear hormone receptor DAF-12 (Heterodera glycines), GAL4 fusion; HEK293 GAL4-hgDAF12 UAS-luciferase reporter, agonist luminescence; normalized to butyrate control; activation, % at 6.8 µM; 370,000 compounds, 1.8% hits; AID 687014, 2013;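 active = activation above a cutoff set at the mean of all screened compounds plus 3 SD, cut at about 10% in these data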;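 note: 0% = DMSO wells and 100% = sodium butyrate wells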
hcDAF-12 act: H. contortus DAF-12 nuclear receptor activators, primary screen, cell-based, luminescence, HEK293, lit1-tk-luc reporter. HEK293 hcDAF-12 lit1-tk-luc reporter; 0% DMSO, 100% Δ7-dafachronic acid. activation, % at 6.8 µM. 370,000 compounds, 1.4% hits. AID 652067, 2013;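 active = activation above the mean of all tested compounds plus 3 SD, cut at about 5.5% in these data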;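 note: 100% = response to 3 µM Δ7-dafachronic acid high control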
ssDAF-12 act: S. stercoralis DAF-12 nuclear receptor activators, primary screen, cell-based, luminescence, HEK293, GRIP1 co-expression, lit1-tk-luc. activation, % at 6.8 µM. HEK293 ssDAF-12/GRIP1 lit1-tk-luc reporter; % of 3 µM dafachronic acid response. 370,000 compounds, 1% hits;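 active = activation above the mean over all tested compounds plus 3 SD, cut at about 0.9% in these data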;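 note: 0% = DMSO-only wells and 100% = 3 µM delta7-dafachronic acid wells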
DAX1 inh: DAX1 (NR0B1) inhibitors on StAR promoter, primary screen, cell-based, luminescence, SF-1 (NR5A1), full-length DAX-1; HEK293T StAR-luciferase reporter, SF-1/DAX-1 repression relief; inhibition, % at 6.8 µM; 370,000 compounds, 1.1% hits; AID 652010, 2013;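 active = inhibition above the mean over all tested compounds plus 3 SD, cut at about 3.6% in these data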;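 note: 0% = DAX-1 cells with DMSO and 100% = cells lacking DAX-1 with DMSO; higher inhibition means more luminescence from relief of DAX-1 repression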
* hit, by the source's call; ? = inconclusive; . = no result shown.

SMILES	Wnt act	esBAF inh	hgDAF12 agonist	hcDAF-12 act	ssDAF-12 act	DAX1 inh
CCn1nc(C(=O)NNC(=O)c2ccccc2)c2ccccc2c1=O	11.9	45.5*	2.6	-0.1	-1.1	1.0
COc1cccc(/C=N/NC(=S)Nc2cccc(C(=O)O)c2)c1	?	.	9.8	2.7	1.6*	2.3
O=C(c1cc(COc2cccc(C(F)(F)F)c2)on1)N1C[C@@H]2CCC[C@H]1C2	12.8	.	2.7	1.0	-0.7	1.0
COc1cn(-c2ccccc2)nc1C(=O)Nc1ccccc1	14.9	60.3*	7.4	1.1	-0.2	0.4
C[C@H]1CN([C@@H](C)CO)C(=O)c2cc(/C=C/c3ccccc3)cnc2O[C@H]1CN(C)Cc1cncnc1	.	2.2	.	.	.	.
C/C(=N\NC(=O)c1ccccc1)c1ccc2c(c1)OCO2	-0.1	34.1	3.7	3.2	-0.9	3.2
COc1cc2c(cc1NCc1ccccn1)oc1ccccc12	24.4	45.5*	7.2	3.7	-0.5	0.7
CN(C)c1ccc(NC(=O)c2sc(SCC(=O)Nc3nccs3)nc2N)cc1	47.3*	52.6*	2.6	-0.6	-1.4	0.0
N=c1oc2ccccc2cc1C(=O)Nc1ccc(F)cc1	37.9*	-16.0	8.1	4.6	0.0	1.0
O=C(Nc1nccs1)c1ccc2c(=O)n3c(nc2c1)CCCCC3	15.1	52.8*	8.1	3.2	-0.7	1.5
C[C@@H]1CCCCO[C@@H](CN(C)S(=O)(=O)c2ccc(Cl)cc2)[C@H](C)CN([C@@H](C)CO)C(=O)c2cc(NC(=O)c3ccncc3)ccc2O1	.	9.9	.	.	.	.
Cc1ccc(SCC(=O)Nc2nccs2)cc1	-0.1	24.0*	4.4	0.7	-0.6	1.3
CC1=C(C(=O)Nc2ccccn2)C(c2ccc(N(C)C)cc2)n2ncnc2N1 (stereo not given)	6.2	23.4	11.0*	4.3	0.2	1.8
COc1ccc(S(=O)(=O)N(C)C[C@H]2OCCCC[C@H](C)Oc3ccc(NC(=O)Nc4ccc5c(c4)OCO5)cc3C(=O)N([C@H](C)CO)C[C@H]2C)cc1	.	1.6	.	.	.	.
C[C@H](NC(=O)C[C@H]1C=C[C@H](NC(=O)C2CCOCC2)[C@H](CO)O1)c1ccccc1	.	-1.5	.	.	.	.
O=C(NCCc1ccccc1)c1c[nH]c2c(F)cccc2c1=O	4.3	38.1	7.3	5.6*	-0.2	0.2
CC(C)(O)C#Cc1ccc([C@H]2[C@@H](CO)N3CCCCN(C(=O)c4ccncc4)C[C@@H]23)cc1	.	-0.5	.	.	.	.
COc1ccc(CCNC(=O)c2coc3ccccc3c2=O)cc1OC	-0.1	-6.1	2.5	-1.3	-0.6	-0.1
CCCC#Cc1cnc2c(c1)C(=O)N([C@H](C)CO)C[C@H](C)[C@H](CN(C)C(=O)Nc1c(C)noc1C)O2	.	-0.4	.	.	.	.
COc1ccc2nc(NC(=O)c3cc(C)oc3C)sc2c1	.	32.2	10.6*	1.4	-0.2	2.3
CCc1ccc(Oc2cc(C)nc(N)n2)cc1	.	60.6*	10.7*	2.1	-0.4	2.2
Nc1c(-c2ccc(Cl)cc2)cnc2ncnn12	-0.6	-3.8	-0.7	-0.3	-1.6	0.0
Clc1ccc(-c2nc3ccccc3nc2-c2ccccc2)cc1	-1.5	0.6	-4.3	6.1*	-1.3	0.0
O=C(Nc1cnc2sccn2c1=O)c1ccccc1Cl	?	12.2	8.9	2.7	-0.7	3.9*
C[C@@H]1CN([C@H](C)CO)C(=O)c2cc(NC(=O)NC3CCCCC3)ccc2O[C@H]1CN(C)C	.	10.7	.	.	.	.
SMILES	Wnt act	esBAF inh	hgDAF12 agonist	hcDAF-12 act	ssDAF-12 act	DAX1 inh
Cc1cccc2c(=O)c(C(=O)NCc3ccc(F)cc3)c[nH]c12	0.9	-0.9	-3.9	-1.0	-1.7	0.4
Cc1cccc2cc(CN(C(=O)c3cccc([N+](=O)[O-])c3)C(C)C)c(=O)[nH]c12	-3.1	.	-1.1	1.5	0.9*	0.8
Cc1c(/C=C/C(=O)c2cccs2)cnn1C	57.2*	33.0	6.3	0.8	-0.4	1.4
O=C(C[C@H]1CC[C@@H](NC(=O)c2ccc3c(c2)OCO3)[C@@H](CO)O1)NCc1ccc(Cl)cc1	.	-9.1	.	.	.	.
CS(=O)(=O)Nc1ccc2c(c1)[C@@H]1C[C@H](CC(=O)NCc3ccc(Cl)cc3)O[C@H](CO)[C@@H]1O2	.	-4.7	.	.	.	.
CC(C)NC(=O)N1[C@H](CO)[C@@H]2c3ccccc3NC[C@@H]21	.	-8.6	.	.	.	.
